# Measured values from PubChem BioAssay (NCI).
# This is part of a sample that, as a whole, favours compounds with a hit. Of some 83,000 tested, about 20% had one in any assay.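 For each line, cells grew in 96-well plates with the test compound present at a single concentration for 48 hours.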 Values without a mark were called inactive. Active and inactive are the calls of the source. The calls were made as follows: active = growth percent below 10; inactive = the rest.
# Experiments:
# Test in all cases: NCI-60 one-dose screen, 48 h (100 = growth as untreated, 0 = no growth, -100 = all killed)
# Details in all cases: 10 µM unless noted
# NCI-H23 lung = tested on: NCI-H23 lung
# NCI-H226 lung = tested on: NCI-H226 lung
# NCI-H322M lung = tested on: NCI-H322M lung
# HOP-62 NSCLC = tested on: HOP-62 NSCLC
# NCI-H460 lung = tested on: NCI-H460 lung
# NCI-H522 lung = tested on: NCI-H522 lung
# A549/ATCC NSCLC = tested on: A549/ATCC NSCLC
# 786-0 renal = tested on: 786-0 renal
# COLO 205 colon = tested on: COLO 205 colon
# DU-145 prostate = tested on: DU-145 prostate
# K-562 leukemia = tested on: K-562 leukemia
# MALME-3M melanoma = tested on: MALME-3M melanoma
# MDA-MB-231 breast = tested on: MDA-MB-231 breast
# RXF 393 renal = tested on: RXF 393 renal
# SF-268 CNS = tested on: SF-268 CNS
# SF-295 CNS = tested on: SF-295 CNS
# SF-539 CNS = tested on: SF-539 CNS
# UACC-257 melanoma = tested on: UACC-257 melanoma
# M14 melanoma = tested on: M14 melanoma
Structure (SMILES),growth (NCI-H23 lung),growth (NCI-H226 lung),growth (NCI-H322M lung) [%],growth (HOP-62 NSCLC) [%],growth (NCI-H460 lung),growth (NCI-H522 lung),growth (A549/ATCC NSCLC) [%],growth (786-0 renal),growth (COLO 205 colon),growth (DU-145 prostate),growth (K-562 leukemia),growth (MALME-3M melanoma),growth (MDA-MB-231 breast) [%],growth (RXF 393 renal),growth (SF-268 CNS),growth (SF-295 CNS),growth (SF-539 CNS),growth (UACC-257 melanoma),growth (M14 melanoma)
Cc1cc(C)cc(C(=O)Nc2cccc(C#Cc3cccc4[nH]nc(N)c34)c2)c1,76.6%,67.3%,88.4,67,50.7%,23.6%,54.8,89.9%,77.9%,71.9%,9.8% (active),86.2%,40,-10.9% (active),55%,65%,38.6%,90.7%,43.5%
CC(C)(C)n1nnnc1C(Nc1cccc2c1OCO2)c1cc2cccc3ccc4cccc1c4c32 (centres undefined),87.4%,82.2%,96,98.8,88.8%,78.8%,81.3,93.2%,103%,97.5%,75%,93.2%,80.5,40.6%,78.7%,81.9%,93%,100%,97.8%
O=C(Cn1c(-c2ccccc2)nc2cc(Cl)c(Cl)cc21)N=Nc1c(O)[nH]c2ccc(Cl)cc12,68.7%,37.3%,94.6,86.5,65.8%,72.1%,73.8,96.2%,66.6%,75.7%,63.2%,81.6%,85,-5.08% (active),104%,77.7%,79.4%,84.4%,60.7%
COc1ccc(-n2c(SCc3n[nH]c(=S)o3)nc3ccc(Cl)cc3c2=O)cc1,99%,77.6%,97.6,97.2,103%,87.6%,97.7,94.1%,114%,96.3%,99.6%,95.3%,94.6,89.5%,92.1%,97.3%,91.5%,102%,112%
Cc1cc(-c2ccc(Cl)cc2)n(Cc2nnc(SCC(=O)Nc3ccc(S(N)(=O)=O)cc3)n2-c2ccc([N+](=O)[O-])cc2)n1,90.2%,85.1%,96,104,67.1%,90%,84.3,109%,97%,101%,64.3%,92.9%,93.3,75.9%,95.6%,73.4%,97%,98.5%,85.5%
CCOc1ccc(C(=O)Nc2ncc(Cc3ccc(F)cc3)s2)cc1,28.4%,40.1%,55.3,33.7,7.15% (active),10.8%,33.6,39.3%,-21.9% (active),28.8%,9.95% (active),63.6%,36,1.11% (active),53.6%,4.39% (active),1.96% (active),77.7%,15.4%
CNC(=O)c1cc(Oc2ccc3nc(NC(=O)c4ccc(N5CCOCC5)c(C(F)(F)F)c4)sc3c2)ccn1,78.9%,91.5%,91.7,90.5,68.8%,77.9%,80.5,47.1%,102%,98.2%,71.9%,94.2%,84.9,-31.3% (active),92.8%,26.5%,68.3%,96.2%,85.9%
O=C(Nc1cccc(Cl)c1)Nc1nc2ccc([N+](=O)[O-])cc2o1,12.6%,29%,17.4,22.2,7.51% (active),-0.721% (active),17.2,28%,-5.17% (active),26.8%,12.3%,-4.16% (active),25.8,-3.23% (active),7.72% (active),24.5%,11.4%,1.92% (active),18.2%
C#CC(=O)N(c1ccc(OC)cc1OC)C(C(=O)NCC(=O)OCC)c1cccs1 (centres undefined),-54.7% (active),93.3%,94.4,102,82.2%,-72.2% (active),94.4,-75.2% (active),35%,33.2%,3.23% (active),-61.8% (active),22.4,56.5%,-23.1% (active),-67.9% (active),-86% (active),86.6%,80.9%
CCNC(=O)N1CCc2cc(OC)c(OCCc3ccc(OC)nc3)cc2C1c1ccc(OC)cc1C (centres undefined),44.8%,38.5%,55.6,31,3.64% (active),19.4%,30.4,22.9%,29.3%,40.6%,20%,49.5%,52.8,24.7%,32.9%,18.2%,22.6%,47%,29.7%
Cc1ccc(C(=O)NN2C(=O)/C(=C/C=C/c3ccco3)SC2=S)cc1,96.7%,96.1%,85.4,105,88.3%,83.5%,82.4,106%,126%,103%,49.3%,93.9%,96.7,131%,96.9%,102%,93.4%,91%,99.8%
CCOC(=O)c1c(Nc2ccccc2)nn2c(-c3ccc(Cl)cc3)ccnc12,73.4%,58.6%,86.5,56.7,44.1%,79.7%,70.4,64.7%,82.1%,79.5%,81.1%,84%,75.4,-10.6% (active),77%,77.5%,71.7%,104%,96.5%
O=C1/C(=C/C=C/c2ccco2)SC(=S)N1c1ccccc1,70.7%,67.8%,87.2,104,91.2%,58%,52.9,71.1%,83.2%,97.6%,64.6%,15.5%,80.3,-33.5% (active),108%,91.3%,90.3%,83.2%,40.7%
COc1cc(OC)c(S(N)(=O)=O)cc1C(=O)/C=C/c1ccc(C)cc1,8.61% (active),-2.47% (active),34.6,11.9,-3.51% (active),11%,22.5,19.9%,17%,1.29% (active),7.24% (active),72.9%,14.2,-28.2% (active),31.6%,23.6%,1.82% (active),81%,41.5%
Cn1cc(-c2nc(N)nnc2-c2c[nH]c3ccccc23)c2cc(Br)ccc21,17%,60.3%,41.9,45.9,12.6%,-2.27% (active),50.8,43.5%,9.53% (active),18.6%,11.6%,40.8%,34.2,7.61% (active),39.6%,-7.74% (active),6.14% (active),72.1%,6.36% (active)
CNC(=O)c1cc(Oc2ccc3nc(NC(=O)c4cc(N5CCOCC5)cc(C(F)(F)F)c4)sc3c2)ccn1,88.2%,85.4%,89.4,89.3,67.5%,81.6%,68.5,80.3%,94%,86.1%,67.2%,87.1%,76.2,-9.02% (active),86%,44.6%,91.5%,82.4%,77.5%
